Here are results for ten compounds from PubChem BioAssay (NCATS).

Structures are written as SMILES. Inconclusive results are not listed. Active and inactive are the calls of the source. Unless noted, calls follow the shape of the dose curve; as a rule, active = well fitted curve in the direction sought with a large enough effect; inconclusive = small, poorly fitted or top-dose-only effect, or another doubt; inactive = no such curve, though single readings can be large; an effect the other way counts as inactive or inconclusive.

Test [1] in a line: P-glycoprotein substrates identified in KB-8-5-11 adenocarcinoma cell line, qHTS therapeutic library screen (AID 1346987). Also: nearly all actives have a fitted effect of over 65% in size. Also: potency is read from the fitted curve at half-maximal effect. The method, boiled down: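 Compounds are pinned in dose-response onto KB-8-5-11 cells (500 cells/well, colchicine-free medium) and left 72 h at 37 degree C. CellTiter-Glo luminescence then yields AC50 values.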
A general note: qHTS replaces the single test concentration by a dilution series.

Test [2] relates to Zika virus NS2B-NS3 protease (unlinked complex). In words: Primary screen GU Rhodamine qHTS for Zika virus inhibitors: Unlinked NS2B-NS3 protease assay (AID 1347159). Also: % is scaled to controls: 0 for no effect and ±100 for the full control effect; nearly all actives have a fitted effect of over 60% in size. The procedure, abridged:
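Buffer 10 mM Tris-HCl pH 8.0, 0.01% Tween 20. Unlinked protease 25 nM; compound preincubation 15 min, RT, protected from light. Substrate Rhod110, 1.5 microM; ~15% conversion in 15 min.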

Test [3] deals with Cytochrome P450 2D6 (Homo sapiens) (UniProt P10635). In words: Cytochrome P450 family 2 subfamily D member 6 (CYP2D6) small molecule antagonists: luciferase biochemical (cell-free) qHTS assay (AID 1645840; active = well fitted curve in the direction sought with a large enough effect in the repeat runs; an effect the other way counts as inactive or inconclusive; also: % is scaled to controls: 0 for no effect and ±100 for the full control effect; nearly all actives have a fitted effect of over 55% in size). The procedure, abridged:
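P450-Glo CYP2D6 system: proluciferin substrate converted by enzyme to luciferin, read by luminescence proportional to activity. Enzyme-substrate mix with compound 10 min at room temperature, then NADPH regeneration 1 h before detection reagent.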

Test [4] has as its target Cytochrome P450 2C9 (Homo sapiens) (UniProt P11712). In words: Cytochrome P450 family 2 subfamily C member 9 (CYP2C9) small molecule antagonists: luciferase biochemical (cell-free) qHTS assay (AID 1645842; active = well fitted curve in the direction sought with a large enough effect in the repeat runs; an effect the other way counts as inactive or inconclusive; also: nearly all actives have a fitted effect of over 55% in size; also: potency is read from the fitted curve at half-maximal effect; as to activity change, negative = inhibition: % is scaled to controls: 0 for no effect and ±100 for the full control effect). The method, boiled down:
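P450-Glo CYP2C9 system: proluciferin substrate with enzyme in mix containing 0.4% BSA, 10 min at room temperature, then NADPH regeneration solution added and incubated 1 h at 37C. Detection reagent stopped reaction; luminescence read after 20 min as RLU.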

Test [5] in a line: Primary qHTS to identify inhibitors of SARS-CoV-2 cell entry (AID 1645846; calls by dose curve; also: nearly all actives have a fitted effect of over 45% in size). To be noted: activity change, negative = inhibition: at 57.1 µM (top of the series) unless noted. The procedure, abridged:
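Entry measured by luciferase signal 48 h after adding SARS-CoV-2-S pseudotyped MLV particles to HEK293-ACE2 cells preincubated 1 h with compounds. Normalisation: bald particles and spike particles.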

Test [6] in a line: Primary qHTS for inhibitors of nuclear receptor binding SET domain protein 2 (NSD2) in an RCH-ACV wild type WT cells (2C) (AID 1645877). Also: nearly all actives have a fitted effect of over 70% in size. Also: potency is read from the fitted curve at half-maximal effect.
Test [7] is described as follows: Primary redox qHTS assay for identification of artifact compounds. (AID 1845223).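 Also: 0% = DMSO and 100% = reference compound.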 The method, boiled down: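 Redox-cycling detection via DTT (250 uM final) oxidation coupled to Amplex Red (25 uM)/HRP (250 mU/mL) in HBSS. 15 min preincubation plus 30 min after DTT, room temperature. Ex/Em 525/598 nm; 4-parameter Hill fit against DMSO and 10 uM DA3003.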
Test [8] can be described thus: qHTS drug screen for cell cycle checkpoint inhibitors in PARPi-resistant BRCA-mutant ovarian cancer cell lines. (AID 1963452; calls by dose curve). To be noted: PEO1/OlaR viability, CellTiter-Glo luminescence, 96 h, stronger effect = lower value. The procedure, abridged:
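PEO1, PEO4 and PEO1/OlaR ovarian cancer cells, 600 per well, exposed 96 h at 37C to a dilution series. Viability read by CellTiter-Glo luminescence, normalized to DMSO and empty wells; activity summarized as Z-AUC.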

The subject of another test is KB-3-1. In words: Cytotoxic Profiling of Annotated Libraries Using Quantitative High-Throughput Screening (AID 1296008). Also: nearly all actives have a fitted effect of over 60% in size. Also: potency is read from the fitted curve at half-maximal effect. As to max response: % is scaled to controls: 0 for no effect and ±100 for the full control effect. To be noted: Five cell lines viability, CellTiter-Glo ATP luminescence, 48-72 h; max response: stronger effect = lower value. The method, boiled down: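 Compounds were pin-transferred onto cells and incubated 48 or 72 hr at 37 degree Celsius, 95% humidity. CellTiter-Glo was added, plates sat 10 min at room temperature, then ATP-coupled luminescence was imaged as the viability read-out.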
(In general: ATP-based viability assays read luminescence as a measure of living cells.)

In the next test the test system is CAOV3. In words: Primary qHTS to identify gynecologic anti-cancer compounds using libraries of approved drugs and bioactive compounds (AID 1345084). Also: nearly all actives have a fitted effect of over 55% in size. Also: potency is read from the fitted curve at half-maximal effect. The note with it: Gynecologic cancer cell panel viability, ATPlite luminescence, 48 h; series mostly up to 57.5 µM. The procedure, abridged: (§1)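 ATP-based viability (ATPlite), 1,000 cells/well, 16 h pre-incubation, 48 h compound at 37 C, 5% CO2, 15 min RT before read.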

Another test has as its system SKOV3. The test is described as above. To be noted: Gynecologic cancer cell panel viability, ATPlite luminescence, 48 h; series mostly up to 57.5 µM. The procedure, abridged:
as §1

Another test deals with HeLa. The test is described as above. To be noted: Gynecologic cancer cell panel viability, ATPlite luminescence, 48 h; series mostly up to 57.5 µM. The procedure, abridged:
as §1

A short description of test [9]: Primary fluorescence-based thiol-reactive (MSTI) qHTS assay for identification of artifact compounds. (AID 1845221).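 Also: thiol-reactive compounds lower the probe fluorescence signal; nearly all actives have a fitted effect of over 65% in size.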 The procedure, abridged: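 A multi-concentration qHTS design tested compounds against 4 uM MSTI, pH 7.4 phosphate-buffered saline. Plates were protected from light for 1 h at room temperature before imaging fluorescence.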
A short description of test [10]: P-glycoprotein substrates identified in KB-3-1 adenocarcinoma cell line, qHTS therapeutic library screen (AID 1346986). Also: nearly all actives have a fitted effect of over 60% in size. The procedure, abridged:
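72 h cell-killing screen, 500 cells/well, CellTiter-Glo luminescence. Paired lines KB-3-1/KB-8-5-11; P-gp dependence checked by tariquidar co-treatment and HEK-293 MDR-19 versus empty-vector cells.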

Cytochrome P450 2C9 (Homo sapiens), sequence (P11712 whole entry, looked up): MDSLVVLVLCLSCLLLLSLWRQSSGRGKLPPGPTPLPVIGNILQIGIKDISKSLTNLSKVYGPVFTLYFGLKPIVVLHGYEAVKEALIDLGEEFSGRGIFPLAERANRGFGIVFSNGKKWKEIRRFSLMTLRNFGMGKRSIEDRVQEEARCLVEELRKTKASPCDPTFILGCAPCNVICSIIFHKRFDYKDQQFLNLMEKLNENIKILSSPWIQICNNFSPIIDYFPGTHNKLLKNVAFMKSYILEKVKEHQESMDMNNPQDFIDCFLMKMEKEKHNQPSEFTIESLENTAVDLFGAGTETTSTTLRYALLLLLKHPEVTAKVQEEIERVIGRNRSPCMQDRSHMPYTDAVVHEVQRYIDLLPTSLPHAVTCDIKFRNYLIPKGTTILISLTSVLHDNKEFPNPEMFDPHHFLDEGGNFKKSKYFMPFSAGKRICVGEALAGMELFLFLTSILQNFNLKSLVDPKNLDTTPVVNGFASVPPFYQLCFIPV
Cytochrome P450 2D6 (Homo sapiens), sequence (P10635 whole entry, looked up): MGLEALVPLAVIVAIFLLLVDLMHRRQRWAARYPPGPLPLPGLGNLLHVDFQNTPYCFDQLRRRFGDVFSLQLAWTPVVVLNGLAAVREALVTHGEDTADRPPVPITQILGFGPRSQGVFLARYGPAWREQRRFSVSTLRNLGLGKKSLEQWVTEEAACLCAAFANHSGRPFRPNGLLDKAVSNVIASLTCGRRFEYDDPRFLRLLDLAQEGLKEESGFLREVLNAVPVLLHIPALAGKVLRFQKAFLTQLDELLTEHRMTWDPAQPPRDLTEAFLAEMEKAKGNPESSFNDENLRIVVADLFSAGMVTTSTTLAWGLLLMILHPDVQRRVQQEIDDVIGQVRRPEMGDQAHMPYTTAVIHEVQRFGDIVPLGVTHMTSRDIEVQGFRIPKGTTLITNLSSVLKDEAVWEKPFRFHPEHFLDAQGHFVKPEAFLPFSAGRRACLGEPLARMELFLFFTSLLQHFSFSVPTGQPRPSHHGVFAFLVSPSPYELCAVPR

`CC(=O)N1N=C(c2ccc(N)cc2)c2cc3c(cc2C[C@H]1C)OCO3`: the Potency result (in [1]; in test [2]; in test [3]; in [6]; in test [7]; with CAOV3) was “inactive” in each case. Further, in the test with SKOV3, the Potency entry is “inactive”. In addition, the Potency in test [4] was 12 µM (active). Also, in [5], the activity change, negative = inhibition was -4.19%. Besides, the figures for the Z-AUC in [8], in test [8] (measured here: PEO1 parental Z-AUC) and in test [8] (measured here: PEO4 Z-AUC) were 0.45 (inactive), 0.452 and 0.412, respectively. Further, in the test on KB-3-1, the max response was 6.29% (inactive).

In the case of `O=C(CC1NCCC[C@H]1O)Cn1cnc2cc(Br)c(Cl)cc2c1=O` (some centres undefined), the Potency result in test [1], in test [3] and in test [4] was “inactive” in each case. Besides, the max response in the test with KB-3-1 is -10.5% (inactive).

For `COC1CC(O[C@H]2CC[C@]3(C=O)C4CC[C@]5(C)[C@@H](C6=CC(=O)OC6)CC[C@]5(O)[C@@H]4CC[C@@H]3C2)OC(C)C1O[C@@H]1O[C@H](CO)[C@@H](O[C@@H]2O[C@H](CO)[C@@H](O)[C@H](O)[C@H]2O)[C@H](O)[C@H]1O` (some centres undefined), the Potency in test [1] is 0.123 µM (active); in test [6], 0.123 µM (active); with KB-3-1, 0.174 µM (active); in the test with HeLa, 0.398 µM (active); in the test on SKOV3 it was 0.398 µM (active). The Potency entry in test [2] is “inactive”.

`CO[C@@H]1C[C@H](O[C@H]2CC[C@@]3(C)C(CCC4C3CC[C@]3(C)[C@@H](C5=CC(=O)OC5)[C@@H](OC(C)=O)CC43O)C2)O[C@H](C)[C@@H]1O[C@H]1O[C@H](CO[C@@H]2O[C@H](CO)[C@@H](O)[C@H](O)[C@H]2O)[C@@H](O)[C@H](O)[C@H]1O` (some centres undefined): the Potency in test [1] is 0.873 µM (active); in [6] it was 0.774 µM (active); in the test with KB-3-1 it was 0.979 µM (active); with CAOV3, 2.24 µM (active); in the test with HeLa, 1.58 µM (active); in the test with SKOV3, 2 µM (active). For the same compound, the Potency result in test [2] was “inactive”. The activity change, negative = thiol reactive in [9] was 43.8% [at 11.5 µM] (inactive). Further, in test [7], the redox activity (% of DA3003) was 15.6% [at 11.5 µM] (inactive).

`C=C1[C@@H](C)[C@H]2[C@H](Cc3ccccc3)NC(=O)[C@]23OC(=O)/C=C/C(=O)CCC[C@@H](C)C/C=C/[C@H]3[C@@H]1O`: the Potency in test [1] is 5.8 µM (active); in [6] it was 0.459 µM (active); in the test with KB-3-1, 5.8 µM (active); with CAOV3, 12.6 µM (active); with SKOV3, 25.1 µM (active). For the same compound, in test [9], the Potency result is “inactive”.

As for `CC(=O)OC[C@]12C[C@H](OC(=O)CC(C)C)C(C)=C[C@H]1O[C@@H]1[C@H](O)[C@@H](O)[C@@]2(C)[C@]12CO2`, the Potency in [1] is 0.112 µM (active); in test [6], 0.0178 µM (active); with KB-3-1 it was 0.0399 µM (active); with HeLa, 0.158 µM (active). For the same compound, the Potency result in [2] and in test [7] was “inactive” in each case.

`OCc1nnc2n1-c1ccc(Cl)cc1C(c1ccccc1Cl)=NC2`: the Potency entry (in test [2]; in test [9]; in test [7]; in the test on CAOV3; in the test on HeLa; in the test on SKOV3) was “inactive” in each case. The max response with KB-3-1 is 8.98% (inactive).

As for `C[C@]12CC[C@H](O)C[C@H]1CC[C@@H]1[C@@H]2[C@H](O)C(=O)[C@]2(C)[C@@H](c3ccc(=O)oc3)CC[C@]12O`, the Potency in test [1] is 0.0259 µM (active); in test [6] it was 0.0515 µM (active); in the test on KB-3-1, 0.0461 µM (active). The Potency result in test [2], in test [9] and in [7] was “inactive” in each case.

On to `COC1CC(O[C@H]2CC[C@@]3(C)C(CCC4C3CC[C@]3(C)[C@@H](C5=CC(=O)OC5)CC[C@]43O)C2)OC(C)C1O` (some centres undefined), for which the Potency in test [1] is 0.1 µM (active); in the test with KB-3-1, 0.159 µM (active); with CAOV3 it was 0.178 µM (active); in the test on HeLa it was 0.141 µM (active); with SKOV3 it was 0.126 µM (active). For the same compound, the Potency entry in [2], in test [9] and in test [7] was “inactive” in each case.

For `C[C@H]1O[C@@H](n2cnc3c(N)ncnc32)C[C@@H]1O`, the Potency result in test [10], in test [1], in test [2], in [6], in [9] and in test [7] was “inactive” each time. Moreover, the Potency result in the test with HeLa and in the test with SKOV3 was “inactive” throughout. Further, the compound was classed as inactive in the test with KB-3-1.
